Experiment [1] can be described thus: Immunotoxin (SS1P) sensitization/mitigation study. Vehicle arm (DMEM) (AID 1159513; call rule not given here).
Experiment [2] can be described thus: High-throughput drug toxicity screening in the BPDCN cell line Gen2.2 (AID 1224824; call rule not given here;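 note: cells exposed to compounds for 48 h before reading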). Conditions: Gen2.2 BPDCN cells; at 45.8 µM (top of the series). In short, it runs like this:
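Seed 500 exponentially growing Gen2.2 cells/well; add compounds by pin tool; incubate 48 h, 37 °C, 5% CO2; add CellTiter-Glo, 15 min RT; read luminescence. % activity vs DMSO (100%) and bortezomib (0%).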

Experiment [3] is described as follows: High-throughput drug toxicity screening in the BPDCN cell line Cal-1 (AID 1224825; call rule not given here). Conditions: Cal-1 BPDCN cell viability, qHTS; at 45.8 µM (top of the series). The method, boiled down: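 Viability of the BPDCN line Cal-1 is measured as ATP-based luminescence (CellTiter-Glo) following 48 h incubation with compounds. Percent activity uses DMSO-treated wells as 100% and 9.2 uM bortezomib as 0%.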
(In general: qHTS replaces the single test concentration by a dilution series.)

A short description of experiment [4]: qHTS assay for measurement of the activity of small molecule inhibitors on Zika virus induced Caspase-3 activity in human iPSC derived neural progenitor cells (hNPCs) (AID 1224857). Note: % of control where 0% means no effect; nearly all actives have a fitted effect of over 65% in size. In short, it runs like this: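 Human iPSC-derived neural progenitor cells pretreated 1 hr with compounds, then infected with Zika virus (2 FFU/cell) for 6 hours at 37 C. Caspase-3/7 measured by Caspase-Glo luminescence; % inhibition calculated from induction scaled to uninfected (0%) and infected (100%) wells.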

Experiment [5] is described as follows: qHTS assay for measurement of the activity of small molecule inhibitors on Zika virus induced Caspase-3 activity in human astrocytoma cells (AID 1224859).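 Note: plate controls were ZIKV-infected untreated cells for no effect and uninfected cells for full effect.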 The method, boiled down: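 SNB-19 astrocytoma cells, 250/well, pretreated 1 h with compounds, then Zika virus at 2 FFU/cell for 6 h at 37 C; Caspase-Glo 3/7 luminescence after 30 min; percent inhibition normalised to uninfected and infected controls.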

A short description of experiment [6]: qHTS Screen of the MIPE 4.0 Collection Against Ewings Sarcoma (RDES) (AID 1259252). Note: nearly all actives have a fitted effect of over 35% in size. Note: potency is the fitted concentration of half-maximal effect. In short, it runs like this: (§1)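 Compound titrations go onto adherent log-phase cells 4 h after seeding, incubate 48 h at 37C, then CellTiter-Glo luminescence reports viability relative to DMSO and cell-free controls.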
The nature of experiment [7]: qHTS Screen of the MIPE 4.0 Collection Against Ewings Sarcoma (TC71) (AID 1259253). Note: nearly all actives have a fitted effect of over 40% in size. Note: potency is the fitted concentration of half-maximal effect. The method, boiled down:
as §1

Experiment [8] is described as follows: qHTS Screen of the MIPE 4.0 Collection Against Ewings Sarcoma (EW8) (AID 1259255).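 For viability: 100% = DMSO-treated cells and 0% = medium-only wells without cells.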 Note: nearly all actives have a fitted effect of over 35% in size. Note: potency is the fitted concentration of half-maximal effect. In short, it runs like this: as §1
Experiment [9] is described as follows: qHTS Screen of the MIPE 4.0 Collection Against Ewings Sarcoma (TC32) (AID 1259256). Note: nearly all actives have a fitted effect of over 45% in size. Note: potency is the fitted concentration of half-maximal effect. In short, it runs like this: as §1
Experiment [10] in a line: P-glycoprotein substrates identified in KB-8-5-11 adenocarcinoma cell line, qHTS therapeutic library screen (AID 1346987). Note: nearly all actives have a fitted effect of over 65% in size. In short, it runs like this: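 Compounds are pinned in dose-response onto KB-8-5-11 cells (500 cells/well, colchicine-free medium) and left 72 h at 37 degree C. CellTiter-Glo luminescence then yields AC50 values.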

Inconclusive results are not listed. The source made the active and inactive calls. Unless noted, calls come from the whole dose curve; as a rule, active = well fitted curve in the direction sought with a large enough effect; inconclusive = small, poorly fitted or top-dose-only effect, or another doubt; inactive = no such curve, though single readings can be large; an effect the other way counts as inactive or inconclusive.

Regarding `CN(NC(=O)CC(=O)NN(C)C(=S)c1ccccc1)C(=S)c1ccccc1`, the Potency entry in experiment [1] was “inactive”.
Same read-out and setting: the value for `N#Cc1c(O)c2c(-c3ccc(-c4ccccc4O)cc3)csc2[nH]c1=O` was “inactive”; that for `Clc1ccc(-c2nc3sccn3c2C=NOCc2ccc(Cl)c(Cl)c2)cc1` was “inactive”.
The same measure, in the same setting: the value for `CC(C)=CCCC(C)=CCCC(C)=CCSc1ccccc1C(=O)O` was “inactive”.
On the same count and under the same terms, to `NC(=O)c1ccc(N(C(N)=O)c2c(F)cccc2F)nc1-c1ccc(F)cc1F` belongs “inactive”.
For the compound `COC[C@H]1OC(=O)c2coc3c2[C@@]1(C)C1=C(C3=O)[C@@H]2CC[C@H](O)[C@@]2(C)C[C@@H]1OC(C)=O`, in [2], the cell viability, % of control (lower = more cytotoxic) was 5.55%. The viability (% of control) in [3] turned out to be 9.36%. Besides, the Potency result in [4] and in experiment [5] was “inactive” throughout. Further, the Potency is 5.9 µM (active) in [6], 13.2 µM (active) in experiment [7] and 6.62 µM (active) in [8].
With `CC(C)(C)C(=O)Oc1ccc2c(c1)nc(NC(=O)c1cccc([N+](=O)[O-])c1)n2CCCO`, in experiment [1], the Potency entry was “inactive”.
Regarding `C#C[C@]1(O)C=C[C@@H]2[C@@H]3CCC4=CC(=O)CC[C@@H]4[C@H]3CC[C@@]21CC`, the cell viability, % of control (lower = more cytotoxic) in experiment [2] is 62.7%. Moreover, the viability (% of control) in [3] was determined as 74.7%. For the same compound, the Potency result in [4], in [5], in experiment [6], in experiment [7], in experiment [8] and in experiment [9] was “inactive” in each case.
Take `C[C@]12CC[C@H](O)CC1=CC[C@H]1[C@H]3CCC(=O)[C@@]3(C)CC[C@@H]12`: the cell viability, % of control (lower = more cytotoxic) in [2] amounted to 136%. Also, in [3], the viability (% of control) is 104%. The Potency result in [4], in experiment [5] and in experiment [10] was “inactive” each time. Besides, the Potency in experiment [6] is 4.18 µM (active); in experiment [7], 18.7 µM (active); in experiment [8], 16.6 µM (active); in experiment [9] it was 16.6 µM (active).
Take `COC(=O)[C@@H](N)CCCN=C(N)N[N+](=O)[O-]`: in [2], the cell viability, % of control (lower = more cytotoxic) was found to be 113%. Moreover, the viability (% of control) in [3] came to 132%. The Potency entry in [4], in experiment [5], in experiment [6], in experiment [7], in experiment [8] and in experiment [9] was “inactive” in each case. For the same compound, the Potency entry in [10] is “inactive”.
